Compounds with a hit are over-represented: about 3.8% of the library has one in this group of screens.
HSF1 activator: HSF-1 activators, primary screen, NIH3T3-HGL cells, MG132 stress, luminescence, single point | NIH3T3-HGL HSF-1 luciferase reporter, 8 h; 100% = twice DMSO control signal | activation, % at 9 µM | actives 1.7% (n = 300,000) | AID 504408, 2011;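 active = mean replicate activation of at least 50% with a set share of replicates each reaching 50%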
p-CIP stab down: p/CIP-EGFP fusion destabilizers, primary screen, fluorescence, F442A cells; decrease of EGFP signal, % at 10 µM; Q05BA5; 16 h; actives 0.01% (n = 290,000); AID 1984, 2009;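 active = EGFP signal decrease of at least 30% at 10 µM or well 3 SD below plate mean, unless failing retest; inactive = the rest, including hits failing retest or dose response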
Target sequence (Q05BA5 1-1403): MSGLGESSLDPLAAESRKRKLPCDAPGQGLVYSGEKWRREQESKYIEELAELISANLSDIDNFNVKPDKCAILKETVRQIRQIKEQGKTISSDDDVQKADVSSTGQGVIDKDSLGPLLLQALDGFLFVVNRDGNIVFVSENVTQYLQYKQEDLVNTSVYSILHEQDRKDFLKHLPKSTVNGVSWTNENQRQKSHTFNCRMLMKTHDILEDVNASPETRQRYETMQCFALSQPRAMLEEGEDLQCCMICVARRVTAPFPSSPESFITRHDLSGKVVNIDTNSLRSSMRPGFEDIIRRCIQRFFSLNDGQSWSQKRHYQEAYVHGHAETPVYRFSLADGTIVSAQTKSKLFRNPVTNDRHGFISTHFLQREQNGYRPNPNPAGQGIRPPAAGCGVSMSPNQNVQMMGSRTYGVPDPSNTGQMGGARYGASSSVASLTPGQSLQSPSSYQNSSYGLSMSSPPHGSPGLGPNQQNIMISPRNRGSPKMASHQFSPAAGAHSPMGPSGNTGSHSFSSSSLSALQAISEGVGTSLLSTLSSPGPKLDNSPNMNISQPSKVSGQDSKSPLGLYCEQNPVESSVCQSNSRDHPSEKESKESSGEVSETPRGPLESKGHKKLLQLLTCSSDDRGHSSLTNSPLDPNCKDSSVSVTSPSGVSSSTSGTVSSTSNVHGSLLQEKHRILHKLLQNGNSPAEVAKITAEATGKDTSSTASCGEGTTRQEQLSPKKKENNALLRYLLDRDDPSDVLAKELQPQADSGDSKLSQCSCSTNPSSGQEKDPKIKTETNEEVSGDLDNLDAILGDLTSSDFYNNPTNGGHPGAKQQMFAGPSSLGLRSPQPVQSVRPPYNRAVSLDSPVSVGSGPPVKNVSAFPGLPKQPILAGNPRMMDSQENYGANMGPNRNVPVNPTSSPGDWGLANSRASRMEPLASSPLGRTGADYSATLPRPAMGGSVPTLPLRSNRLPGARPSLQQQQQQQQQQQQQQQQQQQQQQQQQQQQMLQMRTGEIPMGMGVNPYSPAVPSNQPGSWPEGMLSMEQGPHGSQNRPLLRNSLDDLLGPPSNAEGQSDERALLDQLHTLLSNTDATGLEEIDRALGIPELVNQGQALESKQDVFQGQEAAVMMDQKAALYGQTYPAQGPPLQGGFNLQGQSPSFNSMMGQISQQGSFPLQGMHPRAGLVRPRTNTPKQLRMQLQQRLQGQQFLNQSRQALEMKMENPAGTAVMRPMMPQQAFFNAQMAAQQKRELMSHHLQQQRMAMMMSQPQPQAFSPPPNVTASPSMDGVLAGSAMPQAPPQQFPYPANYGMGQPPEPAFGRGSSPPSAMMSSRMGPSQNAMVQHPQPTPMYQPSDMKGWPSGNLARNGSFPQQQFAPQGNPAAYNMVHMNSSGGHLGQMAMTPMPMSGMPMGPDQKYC
HSF1 inhib: HSF1 inhibitors in luciferase reporter cells, primary screen, cell-based, NIH3T3, luminescence; NIH3T3-HGL HSE-luciferase, MG132-induced, luminescence 8 h; stronger effect = lower value; AID 2098, 2009; activity change, negative = inhibition, % at 7.5 µM (by protocol); actives 0.77% (n = 300,000);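 active = more than half of replicate wells show activity change below -50%, luminescence cut by over half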;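 note: luciferase reports HSF-1 transcriptional activity via heat shock element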
NALP1 yeast inh: NALP1 inflammasome inhibitors in reconstituted yeast, colorimetric, S. cerevisiae, triplicate retest. AID 2071, 2009. actives 0.61% (n = 280,000). inhibition, % at 10 µM. S. cerevisiae NALP1/ASC/caspase-1 growth, X-gal OD620, 72 h; in the data active = inhibition mostly above about 24%, no sharp cut-off; inactive = mostly below about 32%
Hsp70 act: Hsp70 transcriptional activators, primary screen, cell-based, HeLa, Hsp70 promoter luciferase, luminescence, 10 µM; HeLa Hsp70 promoter luciferase reporter; scaled: vehicle 0, proteasome-inhibitor control 100%; activation, % at 10 µM; actives 0.04% (n = 200,000); AID 1203, 2008;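 active = activation above the mean across all tested compounds plus 3 SD, cutoff set per campaign, cut at about 5.5% in these data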
HSP90 refold inh: HSP90 inhibitors, primary screen, cell lysate, luminescence; Heat shock protein HSP 90 (rabbit reticulocyte lysate; luciferase refolding); Rabbit reticulocyte lysate, luciferase refolding luminescence, 3 h; inhibition, % at 5.6 µM; actives 0.91% (n = 290,000);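 active = inhibition above the screen-wide mean plus 3 SD, computed separately per campaign, cut at about 16% in these data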;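 note: inhibitors lower the luminescence because luciferase stays unfolded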
Hits are given with their value; – = inactive; · = no result given.

SMILES	HSF1 activator	p-CIP stab down	HSF1 inhib	NALP1 yeast inh	Hsp70 act	HSP90 refold inh
COc1cccc(OCCSc2nnc3sc4ccccc4n23)c1	–	–	–	–	–	–
NC(=O)c1ccsc1NC(=O)C1CCCCC1	–	–	-57	–	–	–
C=CCN1c2ccccc2[C@]23C[C@@H](C(=O)OC)N(C(=O)OCC)C2=NC(C(=O)OC)=C(C(=O)OC)[C@H]13	–	·	–	·	·	·
COc1ccc(S(=O)(=O)N(CCCN2CCOCC2)Cc2cccc3ccccc23)cc1	–	–	–	39	–	–
OCC1(CCCc2ccccc2)CCN(C2CCC2)CC1	–	–	–	–	·	–
CCN(c1ccccc1)S(=O)(=O)c1ccc(Cl)c(NC(=O)COC(=O)c2cccc(OC)c2O)c1	59.0	–	–	·	–	–
CC1(C)NC(=O)N(CCCCOc2ccccc2[N+](=O)[O-])C1=O	–	–	–	–	–	–
CCOc1ncccc1C(=O)NCC(c1ccccc1)N(C)C (stereo not drawn)	–	–	–	–	·	–
O=C(COC(=O)C1CCN(S(=O)(=O)c2cccc3cccnc23)CC1)c1ccc([N+](=O)[O-])cc1	107	–	–	–	–	–
O=C(NCCc1ccc(Cl)cc1)c1ccc2c(c1)OCO2	99	–	–	–	·	–
CC(=O)NC1C(=O)N=C(SCC(=O)NC(C)c2ccccc2)NC1=O (stereo not drawn)	–	–	–	–	–	–
Cc1cccc(NC(=S)N(C)C)c1C	–	–	–	–	·	–
Cc1cc(C)c(S(=O)(=O)/N=C2/C=C(Sc3ncn[nH]3)C(=O)c3ccccc32)cc1C	·	–	·	–	–	80
COc1ccc(CC(=O)N/N=C(\C)c2ccc(Br)s2)cc1	–	·	–	·	·	·
Cc1cccc(CSc2cn(CC(=O)N3CCOCC3)c3ccccc23)c1	76	–	–	–	–	–
CN(C)Cc1c(C(=O)N/N=C/c2ccc(OCc3c(F)cccc3Cl)cc2)nnn1-c1nonc1N	108.5	–	–	–	·	–
O=C(/C=C/c1ccc(Cl)cc1)NC(=S)Nc1ccc(CN2CCOCC2)cc1	86	–	–	–	–	–
O=C(COC(=O)c1cc([N+](=O)[O-])ccc1N1CCOCC1)Nc1cccc(F)c1	–	–	–	–	·	–
COc1ccccc1C(=O)NCC(=O)OCCCOC(=O)CNC(=O)c1ccccc1OC	–	–	–	–	·	–
Cc1nc2c(=O)n(C)c(=O)n(C)c2nc1Cl	284.1	–	–	93.9	–	–
O=C(CSc1ccc(F)cc1)Nc1ccc(C2SCCS2)cc1	60	–	–	–	·	–
CN1CCN(c2ccc([N+](=O)[O-])cc2NC(=O)c2cccs2)CC1	–	–	–	–	·	–
O=P(O)(CCc1ccccn1)CN1CCOCC1	–	–	–	39	–	–
COc1ccc2c(C)cc(SCC(=O)Nc3ncc(Cl)cc3Cl)nc2c1	–	–	–	–	–	–
CCCCc1ccc(NC(=S)NCc2ccc(OC)cc2)cc1	51	–	–	–	–	–
SMILES	HSF1 activator	p-CIP stab down	HSF1 inhib	NALP1 yeast inh	Hsp70 act	HSP90 refold inh
O=C(CN1CCC2(CC1)OCCO2)c1ccc2cc[nH]c2c1	–	–	–	–	–	–
O=C(Nc1cccc(Cl)c1Cl)c1snnc1-c1ccccc1	–	–	-86	–	–	–
NS(=O)(=O)c1ccc(CCNC(=O)c2ccc(Br)s2)cc1	–	–	–	–	–	–
CC(C)(C)c1cc(N2CCOCC2)n2ncc(-c3ccccc3)c2n1	–	–	–	–	·	–
Cc1cccnc1Nc1nc(-c2ccccn2)cs1	350.0	–	–	–	–	–
C=C1C(=O)C2=CC1CCC(=O)C1(C)CCC(OC(C)=O)C(C)(C)C1CC2O (stereo not drawn)	89	·	89	·	·	·
CC1CCN(c2ccc(C=O)o2)CC1	58	–	–	–	–	–
O=C(Nc1nc(-c2cccs2)cs1)c1ccc(S(=O)(=O)N2CCCCC2)cc1	–	–	-61	·	–	–
CC(C)(C)NC(=O)c1ccc2c3c(cccc13)CC2	101	–	–	–	–	–
COc1cc(OC)cc(C(=O)NC2CCCCCCC2)c1	–	–	–	–	·	–
O=C1c2ccccc2C(Nc2ccc3c(c2)OCO3)N1Cc1ccc2c(c1)OCO2 (stereo not drawn)	–	–	–	–	–	–
CCOc1ccc(NC(=O)C(C)SC(N)=O)cc1 (stereo not drawn)	–	–	-60	–	–	–
CC(C)CCNC(=O)CSc1nc2ccccc2c(=O)[nH]1	55	–	–	–	–	–
COc1ccc(N2CCN(CCNC(=O)c3c(C)cc(=O)oc3C)CC2)cc1	–	–	–	28	–	–
CCCCn1c(N)c(N(CC(C)C)C(=O)c2cccs2)c(=O)[nH]c1=O	–	·	–	·	·	·
COc1ccc(/C=N/Nc2nc(-c3cccnc3)nc3ccccc23)c(OC)c1	–	–	–	–	·	–
Cc1cc(=O)oc2cc(OCC(=O)NCCc3nc4ccccc4[nH]3)ccc12	–	–	–	38	–	–
CCOC(=O)N1CCC(=NNc2ccc(S(=O)(=O)N3CCOCC3)cc2[N+](=O)[O-])CC1	–	–	–	–	–	–
CCCCCc1ccc(-c2ccc(=O)[nH]n2)cc1	–	–	–	–	–	–
COc1cccc(C2NC(=O)c3ccccc3O2)c1OCc1ccccc1F (stereo not drawn)	–	–	–	–	–	–
CCOC(=O)Cn1cc(/C=C/[N+](=O)[O-])c2ccccc21	–	–	–	–	–	–
CCN(c1ccccc1)S(=O)(=O)c1ccc(Cl)c(NC(=O)COC(=O)c2ccc(Cl)c(N)c2)c1	–	–	–	–	–	–
CCOC(=O)CCc1cnccc1-c1cccc(OC)c1O	–	·	–	·	·	·
CCCCn1cnc2c(oc3nc4c(cc32)CCCC4)c1=O	53	–	–	–	·	–
O=C(Nc1cccc([N+](=O)[O-])c1)c1[nH]ncc1Cl	52	–	–	–	–	–
CCN(CC)c1ccc(CNc2nc3ccccc3n2CCN2CCOCC2)cc1	–	–	-60	–	–	–
O=S(=O)(CCSc1nc2ccccc2s1)c1nc2ccccc2s1	94.5	–	–	–	–	–
O=C(O)c1cccnc1SC1CC(=O)N(Cc2ccccc2)C1=O (stereo not drawn)	–	–	–	–	–	–

Assay outcomes (PubChem)
